{"source": "PubChem BioAssay AID2506", "about": "(National Center for Advancing Translational Sciences (NCATS), 2010)", "note": "Values joined by “and” are separate entries in the source; they are usually repeats but may differ in a detail not shown here. Identical values can stand only once. Active and inactive are the calls of the source. The call rests on the fitted dose curve; in most records, active means well fitted curve in the direction sought with a large enough effect; inactive means no such curve, though single readings can be large or run the other way."}
{"system": "4-diphosphocytidyl-2-C-methyl-D-erythritol kinase IspE (bacterial, species not stated)", "experiment": "Confirmatory Assay for Inhibitors of Human Galactokinase (GALK): CDP-Me assay counterscreen for probe SAR", "settings": "Kinase-Glo ATP luminescence, 1 h", "description": "NIH Molecular Libraries Probe Production Centers Network [MLPCN] NIH Chemical Genomics Center [NCGC] MLPCN Grant: R03 MH085689-01 Assay Submitter (PI): Kent Lai (University of Utah School of Medicine, 50 N Mario Capecchi Drive, Salt Lake City, UT 84132) NCGC Assay Overview The GHMP kinase family is a unique class of important enzymes that plays an essential role in many metabolic processes. It contains more than 170 protein members among which are the galactokinase (GALK) and the CMK enzymes. GALK plays a crucial role in galactose processing and is a potential therapeutic target for Classic Galactosemia (OMIM: 230400). CMK is involved for the non-mevalonate synthesis of isoprenoids precursors and natural products like sterols or ubiquinones which are important to many biological functions. Although the sequence identity between GALK and CMK is low, the three-dimensional structures and active sites are highly similar. Therefore to determine the validity and selectivity of an active compound observed in the GALK qHTS screen (AID: 1868), a bioluminescent counter-screen targeting bacterial CMK was developed. In addition, because the mevalonate independent synthesis of isoprenoids are more prevalent in opportunistic pathogens such as bacteria, CMK is a potential novel therapeutic target where selective inhibitors could be used to determine potential antibacterial effects. The CMK (provided by Kent Lai) was assayed using ATP and 4-diphosphocytidyl-2-C-methyl-D-erythritol (CDP-ME; Echelon, cat# I-M052) as substrates. Promega Kinase-Glo Plus (cat# V3774) technology was used to detect the residual ATP following kinetic reaction. Briefly, the Kinase-Glo Plus contains Ultra-Glo [5] luciferase and D-luciferin which generates a bioluminescence signal from the remaining ATP.\nNCGC Assay Protocol Summary: Three uL/well of substrate solution (15 uM ATP, 30 uM CDP-ME, 20 mM HEPES pH8.0, 5 mM MgCl2, 40 mM KCl, 1 mM DTT, 0.01% BSA final concentration) was dispensed into 1536-well, assay plates (Greiner, solid white medium-binding plates) with Aurora Discovery BioRAPTR Flying Reagent Dispenser (FRD; Beckton-Dickenson). Compound and control solutions (23 nL) were transferred to the assay plate using the Kalypsys 1536-pin tool. One uL/well enzyme solution (0.25 ug/mL CDP-Me kinase, 20 mM HEPES pH8.0, 5 mM MgCl2, 40 mM KCl, 1 mM DTT, 0.01% BSA final concentration) was then added using the FRD yielding a total kinase reaction volume of 4 uL/ well. After 1 hour of room temperature incubation, 4 uL Kinase-Glo Plus reagent was added for a final assay volume of 8 uL/well. After 1 min, luminescence was detected with the ViewLux plate reader (Perkin Elmer, Waltham, MA) using a 1 sec exposure time and 2x binning settings."}
{"compound": "O=C1CCCC2=C1C1(CCCC1)N=C(Nc1nc3cc(Cl)ccc3o1)N2", "max response": "3.11% (inactive)"}
{"compound": "O=C1CCCC2=C1C1(CCSCC1)N=C(Nc1nc3ccccc3o1)N2", "max response": "-0.443% (inactive)"}
{"compound": "O=C1CCCC2=C1C1(CCC1)N=C(Nc1nc3ccccc3o1)N2", "max response": "4.72% (inactive)"}
{"compound": "O=C1CCCC2=C1C(c1ccc(Cl)cc1)N=C(Nc1nc3ccccc3o1)N2", "note": "(stereo not drawn)", "max response": "0.739% (inactive)"}
{"compound": "O=C1CCCC2=C1C1(CCCC1)N=C(Nc1nc3cc4ccccc4cc3o1)N2", "max response": "5.94% (inactive)"}
{"compound": "COc1cccc(C2N=C(Nc3nc4ccccc4o3)NC3=C2C(=O)CC(C)(C)C3)c1", "note": "(stereo not drawn)", "max response": "0.986% (inactive)"}
{"compound": "Cc1nc(Nc2nc3ccccc3o2)nc2c1C(=O)CC(C)(C)C2", "max response": "-1.17% (inactive)"}
{"compound": "O=C1CCCC2=C1C1(CCCC1)N=C(Nc1nc3ccccc3o1)N2", "max response": "4.68% (inactive) and -2.85% (inactive)"}
{"compound": "O=C1CCCC2=C1C1(CCCOC1)N=C(Nc1nc3ccccc3o1)N2", "note": "(stereo not drawn)", "max response": "3.35% (inactive)"}
{"compound": "O=C1CCC2=C1C(c1ccccc1Cl)N=C(Nc1nc3ccccc3o1)N2", "note": "(stereo not drawn)", "max response": "-0.401% (inactive)"}
{"compound": "CC1(C)CC(=O)C2=C(C1)NC(Nc1nc3ccccc3o1)=NC2c1cccc(Cl)c1", "note": "(stereo not drawn)", "max response": "2.44% (inactive)"}
{"compound": "COc1ccccc1C1N=C(Nc2nc3ccccc3o2)NC2=C1C(=O)CC(C)(C)C2", "note": "(stereo not drawn)", "max response": "1.66% (inactive)"}
{"compound": "O=C1CCC2=C1C1(CCCC1)N=C(Nc1nc3ccccc3o1)N2", "max response": "2.86% (inactive)"}
{"compound": "O=C1CC(c2ccccc2)CC2=C1C1(CCCC1)N=C(Nc1nc3ccccc3o1)N2", "note": "(stereo not drawn)", "max response": "3.59% (inactive)"}
{"compound": "CC1(C)CC(=O)C2=C(C1)NC(Nc1nc3ccccc3o1)=NC2c1ccccc1", "note": "(stereo not drawn)", "max response": "1.82% (inactive)"}
{"compound": "O=C1CCCC2=C1C1(CCS(=O)(=O)C1)N=C(Nc1nc3ccccc3o1)N2", "note": "(stereo not drawn)", "max response": "-0.863% (inactive)"}
{"compound": "COc1ccc(C2N=C(Nc3nc4ccccc4o3)NC3=C2C(=O)CC(C)(C)C3)cc1", "note": "(stereo not drawn)", "max response": "1.84% (inactive)"}
{"compound": "CC1(C)CC(=O)C2=C(C1)NC(Nc1nc3ccccc3o1)=NC21CCCC1", "max response": "-5.27% (inactive)"}
{"compound": "CC1(C)CC(=O)C2=C(C1)NC(Nc1nc3ccccc3o1)=NC2c1cccc(F)c1", "note": "(stereo not drawn)", "max response": "2.59% (inactive)"}
{"compound": "CC1(C)CC(=O)C2=C(C1)NC(Nc1nc3ccccc3o1)=NC2c1cccc(O)c1", "note": "(stereo not drawn)", "max response": "1.58% (inactive)"}
{"compound": "O=C1CCCC2=C1C1(CCSC1)N=C(Nc1nc3ccccc3o1)N2", "note": "(stereo not drawn)", "max response": "-0.317% (inactive)"}
{"compound": "CC1(C)CC(=O)C2=C(C1)NC(Nc1nc3ccccc3o1)=NC2c1cccnc1", "note": "(stereo not drawn)", "max response": "1.01% (inactive)"}
{"compound": "Cc1ccc(C2N=C(Nc3nc4ccccc4o3)NC3=C2C(=O)CC(C)(C)C3)cc1", "note": "(stereo not drawn)", "max response": "2.37% (inactive)"}
{"compound": "O=C1CCCC2=C1C1(CCCC1)N=C(Nc1nc3cc(Br)ccc3o1)N2", "max response": "5.8% (inactive)"}
{"compound": "Cc1ccc2oc(NC3=NC4(CCCC4)C4=C(CCCC4=O)N3)nc2c1", "max response": "5.2% (inactive)"}
{"compound": "CC1CCC2(C1)N=C(Nc1nc3ccccc3o1)NC1=C2C(=O)CCC1", "note": "(stereo not drawn)", "max response": "2.87% (inactive)"}
{"compound": "CC1(C)N=C(Nc2nc3ccccc3o2)NC2=C1C(=O)CCC2", "max response": "3.59% (inactive)"}
{"compound": "O=C1CCCC2=C1C(c1ccccc1Cl)N=C(Nc1nc3ccccc3o1)N2", "note": "(stereo not drawn)", "max response": "-2.1% (inactive)"}
{"compound": "O=C1CCCC2=C1C1(CCCC1)N=C(Nc1nc3cc(-c4ccccc4)ccc3o1)N2", "max response": "-2.69% (inactive)"}
{"compound": "O=C1CC(c2ccccc2)CC2=C1C1(CCCCC1)N=C(Nc1nc3ccccc3o1)N2", "note": "(stereo not drawn)", "max response": "5.2% (inactive)"}
{"compound": "CCC1CCC2(C1)N=C(Nc1nc3ccccc3o1)NC1=C2C(=O)CCC1", "note": "(stereo not drawn)", "max response": "0.524% (inactive) [middle of 5 runs]"}
{"compound": "CC1(C)CC(=O)C2=C(C1)NC(Nc1nc3ccccc3o1)=NC2c1ccccc1Cl", "note": "(stereo not drawn)", "max response": "1.88% (inactive)"}
{"compound": "O=C1CCCC2=C1C1(CCOCC1)N=C(Nc1nc3ccccc3o1)N2", "max response": "4.63% (inactive)"}
{"compound": "O=C1CCCC2=C1C1(CCCC1)N=C(Nc1nc3ccccc3n1Cc1ccccc1)N2", "max response": "4.95% (inactive)"}
{"compound": "O=C1CCCC2=C1[C@@]1(CCC(c3ccccc3)C1)N=C(Nc1nc3ccccc3o1)N2", "note": "(stereo partly drawn)", "max response": "3.98% (inactive)"}
{"compound": "O=C1CCCC2=C1C1(CCCCC1)N=C(Nc1nc3ccccc3o1)N2", "max response": "-0.522% (inactive)"}
{"compound": "Cn1c(NC2=NC3(CCCC3)C3=C(CCCC3=O)N2)nc2ccccc21", "max response": "5.48% (inactive)"}
{"compound": "Cc1ccc2nc(NC3=NC4(CCCC4)C4=C(CCCC4=O)N3)oc2c1", "max response": "7.12% (inactive)"}
